This note sets out measurements from PubChem BioAssay AID624404 (Broad Institute, 2012).

In all, about 1,800 compounds went through this assay and about 710 (39%) were called active. Roughly 28% stayed inconclusive and do not appear here. Only a sample is shown. Measured potencies and affinities stand elsewhere. A number with no mark means an inactive call.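 The calls were made as follows: active = luciferase signal rise whose fitted curve crosses a set activity limit at or below the top valid tested dose; inconclusive = flat fit with 30 to 70% rise, or poor fit; inactive = signal falling, flat within 30%, or crossing above top dose.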

This experiment is described as follows: luciferase activators in glycosylation-insensitive reporter cells, dose response, counter-screen for N-linked glycosylation inhibitor project, D54 LucT cells, luminescence, cherry pick (AID 624404).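 Also: 0% = median neutral control signal and 100% = twice that signal.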 Particulars: D54 LucT luciferase reporter counterscreen, 24 h; series mostly up to 19.5 µM; activity increase (luciferase signal): at the top concentration. A general note: Counterscreens check selectivity or assay interference.
With `COC(=O)Nc1ccc(S(=O)(=O)N2CCCc3ccccc32)cc1`, the “activity increase (luciferase signal)” value is -15.6%. Under `O=C1CCCN1c1ccc(S(=O)(=O)Nc2ccc3c(c2)OCCO3)cc1` stands 35.6%; under `COC(=O)c1ccc(S(=O)(=O)N2CCc3ccccc32)cc1`, 47.4%. Under `Cc1nc([N+](=O)[O-])c(Sc2nc3ccccc3[nH]2)n1Cc1ccccc1` stands 19.7%; under `COc1ccc(OC)c(NS(=O)(=O)c2ccc(SC)cc2)c1`, 16.3%. In the case of `O=C1/C(=C/c2ccccc2)CCc2ccc(Cl)nc21`, the “activity increase (luciferase signal)” value is 29.5%. Under `c1cc2c3c(cccc3c1)C(N1CCCCC1)=N2` stands -6.38%. Under `Nc1c(N(CCC2=CCCCC2)C(=O)COc2ccc(F)cc2Cl)c(=O)[nH]c(=O)n1Cc1ccccc1` stands -73.5%; under `COc1ccc(-c2cc(C(F)F)n3ncc(C(=O)N4CCc5ccccc54)c3n2)cc1`, -4.74%. Under `O=c1cc(-c2ccccc2)[nH]n1-c1nc2ccccc2[nH]1` stands -17.5%; under `CCCCCc1ccc(OCCC[n+]2ccccc2)c(CCCCC)c1`, -63.6%.

For `Cc1cnc(C(=O)OCC(=O)NC2CCCCCCC2)cn1`, the “activity increase (luciferase signal)” value is 49.4%. Under `NC(=O)[C@H]1CC2(CC(c3cccc(NC(=O)COc4ccc(Cl)cc4)c3)=NO2)CN1C(=O)C(c1ccccc1)c1ccccc1` (stereo not given in full) stands -31.4%; under `O=C(N/N=C\c1cccnc1)c1cc(-c2ccccc2)nc2c(Cl)cccc12`, -40.5%. Under `COc1ccc(NC(=O)c2nc(C)c(C3(C)CC(c4ccccc4)=NO3)s2)cc1` (stereo not given) stands 21.9%; under `CCOC(=O)C1=C(Cc2ccc(F)cc2)C(=O)c2ccccc2C1=O`, 39%. For the molecule `CCOC(=O)c1c(C)nc2sc3c(=O)n(-c4ccc(C)cc4)cnc3c2c1-c1ccc(OC)cc1`, the “activity increase (luciferase signal)” value is 1.25%. `COC(=O)c1ccccc1NC(=O)Cn1nnc(-c2ccc(OC)cc2)n1`: the “activity increase (luciferase signal)” value was 41%. Under `COc1ccc(Cn2c(=O)cc(N)n(-c3ccccc3C)c2=O)cc1` stands 45.7% [at 5 µM]; under `CCOc1ccc(OCC(=O)N(CCC2=CCCCC2)c2c(N)n(Cc3ccccc3)c(=O)[nH]c2=O)cc1`, -36.8%. Under `CC(C)CN(C(=O)COC(=O)CCSc1ccc(Cl)cc1)c1c(N)n(Cc2ccccc2)c(=O)[nH]c1=O` stands 0.545%; under `COc1ccc(-c2cc(-c3ccccc3)c(C#N)c(S(C)=O)n2)cc1` (stereo not given), -12.6%. Under `Cc1cc(Br)cc2c(C(=O)Nc3c(C)n(C)n(-c4ccccc4)c3=O)cc(-c3cccs3)nc12` stands 22.6% [at 5 µM]; under `CCCn1c(CN2CCN(C(=O)OCC)CC2)nc2cc(NC(=O)CC)ccc21`, 23%. `CN1CCN(CC(=O)Nc2cc(N(C)C)nc3ccccc23)CC1`: the “activity increase (luciferase signal)” value was 15.8%. In the case of `CC(C)(C)NCC(O)CON=C1c2ccccc2-c2ccccc21` (stereo not given), the “activity increase (luciferase signal)” value was -11.5%.

`Cc1ccccc1OCCOC(=O)c1c(-c2ccccc2)noc1C`: the “activity increase (luciferase signal)” value is 5.79%. Under `Cc1ccc(-c2cc(C(F)F)n3ncc(C(=O)N4CCc5ccccc54)c3n2)cc1` stands -8.28%; under `CC(C)Oc1ccccc1C1CC(=O)Nc2cc3c(cc21)OCO3` (stereo not given), 13%; under `CCOc1cccc2sc(Nc3nc4ccc(NC(C)=O)cc4s3)nc12`, -31.6%. On to `Cc1cc(C)c2c(N)c3ccccc3nc2n1`, for which the “activity increase (luciferase signal)” value is 3.64%. Under `CCc1ccc2nc3nc(C)cc(C)c3c(N)c2c1` stands -2.78%; under `COC(=O)C1=C(C(=O)OC)[C@@H]2N(Cc3ccccc3)c3ccccc3[C@@]23C[C@@H](C(=O)OC)N(C(=O)c2cc(C)oc2C)C3=N1`, 2.73%; under `C=CCN1c2ccccc2[C@]23C[C@@H](C(=O)OC)N(C(=O)c4ccc(Br)cc4)C2=NC(C(=O)OC)=C(C(=O)OC)[C@H]13`, -7.77%. Under `CCCOC(=O)c1[nH]c2c(c1C)C(=O)CC(c1cccs1)C2` (stereo not given) stands -7.69%; under `COc1cc(/C=C2/C(=O)N(C)C(=S)N2C)ccc1OCc1cccc(F)c1`, -47.8%; under `COc1ccc(/C=C2\SC(=S)N(CCC(=O)NC3CCCC3)C2=O)cc1OC`, -13.3%. Under `COc1cc2c3c(cccc3c1)C(=O)N(CCN1CCCC1)C2=O` stands 0.522%.

`Cc1ccc(C)c(N2CCN(S(=O)(=O)c3ccc(-c4ccc(=O)[nH]n4)o3)CC2)c1`: the “activity increase (luciferase signal)” value is 13.6%. Under `CC1(C(=O)NCc2cccs2)Cc2c(-c3ccc(C(N)=O)cc3)ccnc2O1` (stereo not given) stands 13.2%; under `CC(=O)c1cccc(-c2ccnc3c2CC(C(=O)NCc2cccs2)O3)c1` (stereo not given), 31.3%; under `CC(=O)Nc1cccc(-c2ccnc3c2CC(C(=O)NCc2ccc(F)c(F)c2)O3)c1` (stereo not given), 4.2%. Under `Cc1ccc(CNC(=O)Cc2ccc(-n3c(=O)[nH]c4ccsc4c3=O)cc2)cc1` stands -2.38%; under `COc1cc(C2CC(=O)Nc3cc(C)c(C)cc32)cc(OC)c1OC` (stereo not given), 37.1%; under `CN1CCN(C(c2ccc(Br)cc2)c2cc(Cl)c3cccnc3c2O)CC1` (stereo not given), 97.6%. Under `COc1ccc2noc3c2c1C(=O)c1ccccc1-3` stands 29.6%. For the molecule `CCN(CC)CCCNc1ccc2ncn3c4ccc(O)cc4c(=O)c1c23`, the “activity increase (luciferase signal)” value was -16.4%. Under `CN(C)CCNc1ccc2nnn3c4ccc(O)cc4c(=O)c1c23` stands -11.4%; under `COc1ccc2sc3cccc(NCCN(C)C)c3c(=O)c2c1`, 102%. Under `COc1cc(C)c2sc3ccccc3c(=O)c2c1NCCN(C)C` stands -86.3%. Under `COc1ccc(-n2c(C)cc(C(=O)CCl)c2C)cc1` stands -1.73%; under `c1ccc2sc(Sc3ncnc4sccc34)nc2c1`, 2.04%; under `COc1ccc2c(C)nc(Nc3nc(-c4ccccc4)cc(=O)[nH]3)nc2c1`, -0.912% [at 5 µM]. Regarding `COc1cc(OC)c(C2=NOC(C(=O)NCc3cccs3)C2)cc1Cl` (stereo not given), the “activity increase (luciferase signal)” value was 35.5%. Under `COc1ccc(C2=NOC(C(=O)NCc3ccco3)C2)cc1OC` (stereo not given) stands 31.1%; under `O=C(NCc1cccs1)C1CC(c2ccc(Cl)c(Cl)c2)=NO1` (stereo not given), 27.1%. Under `Cn1c(SCC(=O)c2ccccc2)ncc(C(=O)Nc2ccc(F)cc2)c1=O` stands 99.3%. Under `CC(=O)c1cccc(NC(=O)CSc2ncc(C(=O)Nc3ccccc3)c(=O)n2C)c1` stands -6.67%; under `CCn1cc2nc(SCC(=O)Nc3ccc(OC)cc3OC)n(Cc3ccc(OC)cc3)c(=O)c2n1`, -4.92%. Take `COc1ccc(CN(C)c2ncnc3sccc23)c(OC)c1OC`: the “activity increase (luciferase signal)” value is 7.71%. Under `NC(N)=N/N=C/c1ccc2cccc(OCc3ccccc3)c2n1` stands 20.1%.

As to `Cc1ccc(/C=N/NC(=O)c2c(C)nc3ccc(Br)cn23)cc1`, the “activity increase (luciferase signal)” value was 37.3%. Under `O=C(N/N=C/c1cccnc1)c1cc(-c2ccc(Br)cc2)nc2ccccc12` stands 24.2%; under `Cc1ccc(/C=N/NC(=O)CCn2nc(C)cc2C)c(C)c1`, 21.3%; under `Brc1ccc(CSc2ccc3nnc(-c4cccnc4)n3n2)cc1`, -12.3%.
